System: Plasmodium falciparum
Assay: GSK_TCMDC: Inhibition of Plasmodium falciparum 3D7 in whole red blood cells, using parasite LDH activity as an index of growth. Test compounds present at 2uM
Assay type: functional

Row | Structure (SMILES) | Inhibition
1 | FC(F)(F)c1cnc(Sc2nnc(-c3ccco3)o2)c(Cl)c1 | 98%
2 | O=C(/C=C/c1ccc(Cl)c(Cl)c1)NCCCCCN1CCC(c2n[nH]c(-c3ccccc3)c2Br)CC1 | 95%
3 | Cc1cc(N[C@@H](CC(C)C)C(=O)NC2CCCC2)nc(NCC2CCCCC2)n1.O=C(O)C(F)(F)F | 100%
4 | Cc1[nH]c(C)c(-c2ccc(Oc3ccc(OC(F)(F)F)cc3)cc2)c(=O)c1Br | 96%
5 | CCC[C@@H](/C=N/N(C)C(=O)OC(C)(C)C)NC(=O)[C@H](CC(C)C)NC(=O)c1cc2cccc(OC)c2o1 | 88%
6 | CCN(CC)CCOC(=O)c1ccc(NC(=O)c2cn(-c3ccccc3)nc2-c2cccs2)cc1.Cl | 100%
7 | O=[N+]([O-])c1ccc(Nc2nc(N/N=C/c3cccc(O)c3)nc(N3CCCC3)n2)cc1 | 88%
8 | Cn1nccc1C(=O)NCCNCc1cccc(-c2cccc(-c3nc4cc(C(F)(F)F)ccc4[nH]3)c2)c1.O=C(O)C(F)(F)F | 100%
9 | CCN1CCN(c2ccc(NC(=O)c3cc4c(C)nn(-c5ccccc5)c4s3)cc2C)CC1 | 100%
10 | Br.CCc1ccccc1OCCCON1C(=N)N=C(N)NC1(C)C | 95%
11 | Cc1ccc(Nc2nccc(N(C)c3ccc4c(c3)nc(NC(=O)Cc3ccc(Cl)c(Cl)c3)n4C)n2)cc1S(N)(=O)=O.O=C(O)C(F)(F)F | 94%
12 | CC(Cc1ccc(NC(=O)c2ccc(CNCCc3ccccc3)cc2)cc1)NCCc1cccc(Cl)c1.Cl (stereo not drawn) | 100%
13 | O=C(NC1CCN(c2ccc(F)cc2[N+](=O)[O-])CC1)c1cccs1 | 90%
